Counter-ions that a name gives are not always drawn.
system: Saccharomyces cerevisiae BY4741 SeMeCo community; assay: z-score of subpopulation abundance vs DMSO median, subpopulation auxotrophic for U; higher = larger share of this subpopulation than in DMSO controls; details: 10 µM; 24 h; SM minimal medium; subpopulation (auxotrophy): U
Experimental: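 Fluorescent four-plasmid SeMeCo (self-establishing metabolically cooperating S. cerevisiae BY4741 community; plasmids pH-mRuby2, pL-mWasabi, pU-eCFP, pM-TagRFP657) was grown 24 h in minimal SM medium with each Selleck FDA-approved drug at 10 µM in 384-well plates. Cells were fixed and imaged by high-content confocal microscopy. For each auxotrophic subpopulation (and the prototroph), a z-score gives the deviation from the DMSO vehicle-control population median.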

| SMILES | z-score of subpopulation abundance |
| --- | --- |
| Nc1nc2c(ncn2COCCO)c(=O)[nH]1 [Aciclovir] | -0.49 |
| CS(=O)(=O)c1ccc([C@@H](O)[C@@H](CF)NC(=O)C(Cl)Cl)cc1 [Florfenicol] | 0.29 |
| CC(C(=O)O)c1ccc2c(c1)Cc1cccnc1O2 (stereo not given) [Pranoprofen] | 0.43 |
| COCCOC(=O)C1=C(C)NC(C)=C(C(=O)OC/C=C/c2ccccc2)C1c1cccc([N+](=O)[O-])c1 (stereo not given) [Cilnidipine] | -0.53 |
| CCN(CC)CCOc1ccc(C(=C(Cl)c2ccccc2)c2ccccc2)cc1 [Clomifene citrate] | 0.29 |
| COc1ccc(NS(=O)(=O)c2ccc(N)cc2)nn1 [Sulfamethoxypyridazine] | 0.12 |
| CO/N=C(\C(=O)N[C@@H]1C(=O)N2C(C(=O)O)=C(COC(N)=O)CS[C@H]12)c1ccco1 [Cefuroxime sodium] | 0.58 |
| CCOC(=O)c1ccc(N)cc1 [Benzocaine hydrochloride] | 1.42 |
| NC12CC3CC(CC(C3)C1)C2 [Amantadine] | -0.38 |
| Oc1c(I)cc(Cl)c2cccnc12 [Clioquinol] | -1.64 |
| N[C@H]1CONC1=O [L-Cycloserine] | -0.91 |
| CCCCOC(=O)c1ccc(O)cc1 [Butylparaben] | -0.7 |
| C[C@@H](O)[C@H]1C(=O)N2C(C(=O)O)=C(S[C@@H]3CN[C@H](C(=O)N(C)C)C3)[C@H](C)[C@H]12 [Meropenem] | -0.22 |
| CC(C)C(=O)c1c(C(C)C)nn2ccccc12 [Ibudilast] | 1.05 |
| N/C(=N\N=C\c1ccc(Cl)cc1)N/N=C/c1ccc(Cl)cc1 [Robenidine Hydrochoride] | -2.96 |
| C=CCCCCCCCCC(=O)[O-].C=CCCCCCCCCC(=O)[O-].[Zn+2] [Zinc Undecylenate] | -0.17 |
| C[C@]12CC[C@@H]3c4ccc(O)cc4CC[C@H]3[C@@H]1CC[C@@H]2OC(=O)CCC1CCCC1 [Estradiol Cypionate] | 0.71 |
| NC(=O)N/N=C/c1ccc([N+](=O)[O-])o1 [Nitrofural] | -0.14 |
| O=C1CN2Cc3c(ccc(Cl)c3Cl)N=C2N1 [Anagrelide HCl] | -0.23 |
| COc1cc(O)c(C(=O)Nc2nc(C(=O)NCCN(C(C)C)C(C)C)cs2)cc1OC [Acotiamide] | -0.39 |

| SMILES | z-score of subpopulation abundance |
| --- | --- |
| COc1ccc2[nH]c([S+]([O-])Cc3ncc(C)c(OC)c3C)nc2c1 (stereo not given) [Omeprazole] | -1.23 |
| CNCC[C@H](Oc1cccc2ccccc12)c1cccs1 [Duloxetine] | -0.4 |
| CC(C)(C)CC(C)(C)c1ccc(OCCOCC[N+](C)(C)Cc2ccccc2)cc1 [Benzethonium Chloride] | 0.39 |
| C[C@H]1COc2c(C3(N)CC3)c(F)cc3c(=O)c(C(=O)O)cn1c23 [Pazufloxacin mesylate] | 0.53 |
| Cc1nc(NC(=O)N2CCC[C@H]2C(N)=O)sc1-c1ccnc(C(C)(C)C(F)(F)F)c1 [Alpelisib (BYL719)] | 0.93 |
| CCn1cc(C(=O)O)c(=O)c2cc(F)c(N3CCN(C)CC3)cc21 [Pefloxacin Mesylate Dihydrate] | 0.5 |
| O=C(O)C[C@H](O)C[C@H](O)/C=C/c1c(C2CC2)nc2ccccc2c1-c1ccc(F)cc1 [Pitavastatin Calcium] | 0.68 |
| CN1[C@@H](CC(=O)c2ccccc2)CCC[C@H]1C[C@H](O)c1ccccc1 [Lobeline hydrochloride] | 0.36 |
| CNCc1cc(-c2ccccc2F)n(S(=O)(=O)c2cccnc2)c1 [Vonoprazan Fumarate (TAK-438)] | 0.84 |
| CC1(C)S[C@@H]2[C@H](NC(=O)[C@H](N)c3ccccc3)C(=O)N2[C@H]1C(=O)O [Ampicillin sodium] | 0.29 |
| O=S1(=O)CCN(CN2CCS(=O)(=O)NC2)CN1 [Taurolidine] | 0.64 |
| CCCN1C[C@H](C)[C@@H](O)[C@](C)(O)[C@@H](CC)OC(=O)[C@H](C)[C@@H](O[C@H]2C[C@@](C)(OC)[C@@H](O)[C@H](C)O2)[C@H](C)[C@@H](O[C@@H]2O[C@H](C)C[C@H](N(C)C)[C@H]2O)[C@](C)(O)C[C@H]1C [Gamithromycin] | -0.04 |
| CCCN[C@H]1CCc2nc(N)sc2C1 [Pramipexole dihydrochloride] | -0.06 |
| O=C(Cn1cnnn1)N[C@@H]1C(=O)N2C(C(=O)O)=C(CSc3nncs3)CS[C@H]12 [Ceftezole sodium] | 1.07 |
| CC1(C)S[C@@H]2[C@H](NC(=O)COc3ccccc3)C(=O)N2[C@H]1C(=O)O [Penicillin V potassium salt] | 0.95 |
| Nc1c(Br)cc(Br)cc1CN[C@H]1CC[C@H](O)CC1 [Ambroxol HCl] | -0.79 |
| CN(C)CCc1c[nH]c2ccc(CS(=O)(=O)N3CCCC3)cc12 [Almotriptan Malate] | -0.42 |
| C=C[C@]1(C)C[C@@H](OC(=O)CSC(C)(C)CNC(=O)[C@H](N)C(C)C)[C@]2(C)[C@H](C)CC[C@]3(CCC(=O)[C@H]32)[C@@H](C)[C@@H]1O [Valnemulin HCl] | 0.15 |
| COc1ccc(-c2nc3cc(C4=NNC(=O)CC4C)ccc3[nH]2)cc1 (stereo not given) [Pimobendan] | -0.84 |
| COc1ccc(C(C)=O)c(O)c1 [Paeonol] | 0.71 |

Source: the supplement of paper PMC8975748
